Glioma ERSR ind = qHTS for Inducers of the Endoplasmic Reticulum Stress Response (ERSR) in Human Glioma: qHTS; U87-MG GRP78 promoter luciferase reporter, 16 h; Potency, µM, for the others: at the top dose activation, usual class: activators; 0.02% of 420,000 active; AID 602332, 2012; further: potency means the concentration at half of the fitted maximal effect; series mostly up to about 76 µM; % of control where 0% means no effect; nearly all actives have a fitted effect of over 35% in size
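ERSR induction read as luciferase luminescence (Bright-Glo, 10 min at room temperature) in stably transfected human U87-MG glioma cells exposed to compounds for 16 h, using GRP78 as sensor.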
Tb PGK inh = qHTS Assay to Find Inhibitors of Phosphoglycerate Kinase | 0.043% of 380,000 active | Potency, µM (top dose mostly 57.5 µM), inactives show top-dose activity change, negative = inhibition, actives largely listed as inhibitors | Phosphoglycerate kinase, glycosomal (Trypanosoma brucei brucei), P07378 | AID 602233, 2012 | PGK/GAPDH coupled, Kinase-Glo luminescence, 60 min; further: potency means the concentration at half of the fitted maximal effect; on the % scale 0 is the no-effect control and ±100 the full control effect; nearly all actives have a fitted effect of over 60% in size
Target sequence (P07378 whole entry, looked up): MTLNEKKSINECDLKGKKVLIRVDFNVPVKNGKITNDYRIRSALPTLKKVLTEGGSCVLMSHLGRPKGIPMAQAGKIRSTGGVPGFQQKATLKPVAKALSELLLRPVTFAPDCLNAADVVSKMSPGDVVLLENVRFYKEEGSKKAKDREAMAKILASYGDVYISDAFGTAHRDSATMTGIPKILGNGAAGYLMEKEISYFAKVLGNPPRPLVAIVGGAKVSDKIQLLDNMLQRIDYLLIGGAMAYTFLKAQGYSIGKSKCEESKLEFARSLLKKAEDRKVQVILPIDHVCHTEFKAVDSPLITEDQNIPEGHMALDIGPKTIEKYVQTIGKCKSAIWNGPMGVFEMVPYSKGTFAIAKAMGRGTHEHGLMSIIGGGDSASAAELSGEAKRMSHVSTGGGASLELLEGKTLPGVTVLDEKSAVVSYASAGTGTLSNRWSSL
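Recombinant glycosomal PGK reaction used 1,3-bisphosphoglycerate generated in-well by GAPDH (100nM final) in 100mM TEA pH 7.6, 5mM MgCl2, 0.01% Tween-20. After 60 minutes at room temperature, ATP was read by Kinase-Glo Plus luminescence end-point.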
Pin1 inh = qHTS Assay to Find Inhibitors of Pin1; Pin1 FP peptide displacement, HiFluor488, 10 min; Potency, µM (doses to about 115 µM), without a hit: top-dose activity, negative = inhibition, most hits filed as inhibitors; Peptidyl-prolyl cis-trans isomerase NIMA-interacting 1 (Homo sapiens), Q13526; 0.009% of 390,000 active; active means well fitted inhibition curve with a large enough effect in the polarisation, with a control signal flat, not every such curve was filed as active; inconclusive means small, poorly fitted or top-dose-only effect, or effect the other way, or a change in a side signal; inactive means no such curve, though single readings can be large or run the other way; the % refers to the polarisation; further: potency means the concentration at half of the fitted maximal effect; on the % scale 0 is the no-effect control and ±100 the full control effect
PI5P4Ka inh = qHTS for Inhibitors of phosphatidylinositol 5-phosphate 4-kinase (PI5P4K). Phosphatidylinositol 5-phosphate 4-kinase type-2 alpha (Homo sapiens), P48426. PI5P4Kalpha enzyme, ADP-Glo luminescence, 60 min; hits give low values. max response, %. 1.2% of 330,000 active. AID 652105, 2013; active means max response of -50% or lower; inconclusive means between -30% and -50%; inactive means -30% or higher; further: value at the top dose of about 77 µM; on the % scale 0 is the no-effect control and ±100 the full control effect
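Luminescence from ADP-Glo served as readout of PI5P4Kalpha activity in a qHTS format. Reaction: enzyme, substrate, compound, ATP at 5 microM final, 60 min at RT.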
WRN helicase inh-1 = qHTS for Inhibitors of WRN Helicase; 0.46% of 360,000 active; WRN helicase unwinding, fluorescent forked duplex, kinetic; Potency, µM (highest dose often 114 µM), without a hit: at the highest dose activity change, negative = inhibition, hits mostly inhibitors; Bifunctional 3'-5' exonuclease/ATP-dependent helicase WRN (Homo sapiens), Q14191; further: potency means the concentration at half of the fitted maximal effect; on the % scale 0 is the no-effect control and ±100 the full control effect; nearly all actives have a fitted effect of over 55% in size
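Fluorescence dequenching readout, ex 525 nm/em 598 nm, kinetic mode: forked duplex DNA (100 nM final) with adjacent fluorophore and quencher unwound by WRN (20 nM final) with 2 mM ATP. Compound preincubation 15 min, room temperature.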
FEN1 inh-1 = qHTS Assay for the Inhibitors of Human Flap endonuclease 1 (FEN1). P39748. 0.35% of 390,000 active. AID 588795, 2011. Potency, µM (highest dose often 114 µM), without a hit: at the top dose activity change, negative = inhibition, hits mostly inhibitors. Recombinant FEN1 flap cleavage, fluorescence, 15 min; further: potency means the concentration at half of the fitted maximal effect; on the % scale 0 is the no-effect control and ±100 the full control effect; nearly all actives have a fitted effect of over 65% in size
Target sequence (P39748 whole entry, looked up): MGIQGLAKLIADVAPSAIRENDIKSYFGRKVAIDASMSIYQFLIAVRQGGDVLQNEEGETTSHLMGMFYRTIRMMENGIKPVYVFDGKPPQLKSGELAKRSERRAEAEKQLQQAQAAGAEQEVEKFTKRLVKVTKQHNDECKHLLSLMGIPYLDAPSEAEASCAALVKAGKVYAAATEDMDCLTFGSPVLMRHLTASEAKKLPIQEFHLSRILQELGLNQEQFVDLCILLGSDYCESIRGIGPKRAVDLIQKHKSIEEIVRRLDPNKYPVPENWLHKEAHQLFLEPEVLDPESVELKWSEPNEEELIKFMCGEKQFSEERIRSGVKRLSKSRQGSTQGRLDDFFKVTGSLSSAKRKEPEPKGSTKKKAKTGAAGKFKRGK
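Enzyme 10 nM, 15 min RT preincubation with compound; start with substrate 50 nM final; reads at 0 and 15 min; qHTS titration, four-parameter Hill fit.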
FEN1 inh-2 = qHTS Assay for the Inhibitors of FEN1: Confirmatory Assay for Cherry-picked Compounds; AID 720498, 2013; shares compounds with FEN1 inh-1; Potency, µM, hits mostly inhibitors; FEN1 flap cleavage, TAMRA/BHQ2 fluorogenic DNA substrate; 79% of 880 active; further: potency means the concentration at half of the fitted maximal effect; nearly all actives have a fitted effect of over 60% in size
WRN helicase inh-2 = qHTS for Inhibitors of WRN Helicase: Confirmatory Assay for Cherry-picked Compounds; AID 720497, 2013; 63% of 610 active; shares compounds with WRN helicase inh-1; Potency, µM (highest dose often 57.1 µM), inactives show at the top dose activity, negative = inhibition, usual class: inhibitors; WRN helicase DNA unwinding, fluorescence kinetic; further: potency means the concentration at half of the fitted maximal effect; nearly all actives have a fitted effect of over 65% in size
TO displacement = qHTS for Inhibitors of WRN Helicase: Thiazole Orange DNA Binding Counterscreen | shares compounds with WRN helicase inh-1 | thiazole orange DNA binding displacement, fluorescence | Potency, µM (doses to about 57.1 µM), inactives show at the highest dose activity change, negative = inhibition, actives largely listed as inhibitors | 10% of 610 active | AID 720499, 2013;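 further: drop in dye fluorescence marks compound binding to DNA; potency means the concentration at half of the fitted maximal effect; on the % scale 0 is the no-effect control and ±100 the full control effect; nearly all actives have a fitted effect of over 60% in size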
BLM counter = qHTS for Inhibitors of WRN Helicase: BLM Helicase Counterscreen for WRN Inhibitors. shares compounds with WRN helicase inh-1. Recombinant BLM helicase DNA unwinding, red fluorescence. Potency, µM (series often up to 57.1 µM), without a hit: top-dose activity change, negative = inhibition, usual class: inhibitors. 60% of 610 active. AID 720503, 2013; further: potency means the concentration at half of the fitted maximal effect; nearly all actives have a fitted effect of over 60% in size
The depositor's hits bear a star; i = inactive; ? = inconclusive; nt = not tested or not shown; [ ] = remark or other dose. Sampled rows, rich in hits. Any-hit rate of the full collection: about 1.3%. Unless noted, the call rests on the fitted dose curve; in most records, active means well fitted curve in the direction sought with a large enough effect; inconclusive means small, poorly fitted or top-dose-only effect, or another doubt; inactive means no such curve, though single readings can be large; an effect the other way counts as inactive or inconclusive.

SMILES | Glioma ERSR ind | Tb PGK inh | Pin1 inh | PI5P4Ka inh | WRN helicase inh-1 | FEN1 inh-1 | FEN1 inh-2 | WRN helicase inh-2 | TO displacement | BLM counter
COc1ccc(S(=O)(=O)N2CCN(c3ccc(C)cc3C)CC2)cc1OC | -5% | -11% | 0% | -1 | -4% | ? | nt | nt | nt | nt
N#Cc1nc(Nc2cc(F)cc(F)c2)c2ncn(CCCN3CCCC3)c2n1 | nt | nt | 7% | nt | nt | nt | nt | nt | nt | nt
COc1cccc(NC(=O)CSc2nnc(CNC(=O)c3ccco3)n2C)c1 | -2% | -6% | -6% | -2 | 0% | 4% | nt | nt | nt | nt
COc1cc(CN2CCCC(c3nc(-c4ccncc4)ncc3-c3ccccc3)C2)ccc1O (stereo not given) | -1% | nt | nt | nt | nt | nt | nt | nt | nt | nt
CC1=C(C(=O)Nc2ccccc2)C(c2ccc[nH]2)n2ncnc2N1 (stereo not given) | -2% | nt | ? | nt | nt | ? | 76* | 7.6µM* | ? | 1.1µM*
O=C(O)c1ccc2c(c1)C(=O)/C(=C\c1ccco1)C2=O | -3% | ? | nt | -61* | 25µM* | ? | 27* | ? | 22µM* | -10%
CC1(C)N=C(Nc2nc3ccccc3o2)NC2=C1C(=O)CCC2 | nt | nt | -10% | nt | nt | nt | nt | nt | nt | nt
COc1cc(NC(=O)c2cc3c(C)nc4ccccc4c3o2)cc(OC)c1OC | -1% | -9% | ? | 6 | ? | ? | ? | nt | nt | nt
O=C1C=C(NCCc2cc(Br)c(O)c(Br)c2)C(=O)c2ncccc21 | -6% | -20% | ? | -74* | 25µM* | 45µM* | 60* | 22µM* | ? | 19µM*
CCN1CCN(C(=O)/C=C/c2ccc(C(C)C)cc2)CC1 | 3% | 9% | 2% | 8 | -13% | 11% | nt | nt | nt | nt
CC(=O)Nc1ccc(C(=O)N2CCCC(n3cc(C(=O)NCC(C)C)nn3)C2)cc1 (stereo not given) | 0% | nt | nt | nt | nt | nt | nt | nt | nt | nt
COC(=O)[C@@H]1CCCN1Cc1ccc2c(c1)CN(Cc1coc3ccc(C)cc3c1=O)CCO2 | -5% | nt | nt | nt | nt | nt | nt | nt | nt | nt
O=C1COc2ccc(C(=O)COC(=O)/C=C/c3ccc(Br)o3)cc2N1 | -6% | ? | -14% | -80* | 35µM* | ? | ? | nt | nt | nt
O=[N+]([O-])c1ccccc1N=Nc1ccc(O)cc1O | 3% | -14% | ? | ? | ? | ? | nt | nt | nt | nt
COc1cc([N+](=O)[O-])cc(/C=C2/SC(=S)N(Cc3ccccc3)C2=O)c1O | -3% | -18% | 5% | -71* | 2.7µM* | 16µM* | 21* | 7.6µM* | 14µM* | 5.4µM*
O=C(/C=C/c1ccco1)NC(=S)Nc1ccc(C(=O)O)cc1 | -4% | ? | ? | -79* | ? | 40µM* | 30* | nt | nt | nt
Cc1cc(=O)oc2cc(Oc3ccc(C(N)=O)cc3[N+](=O)[O-])ccc12 | -1% | -5% | -3% | -14 | ? | 11% | nt | ? | -9% | -17%
N#C/C(=C/c1ccc(N2CCCCC2)o1)C(=O)Nc1ccc2ccccc2c1 | -2% | -8% | ? | -3 | ? | -10% | nt | ? | i | 22µM*
CC(C)N1CCN(c2cccc(Nc3nn4c(=O)c5ccccc5nc4s3)c2)CC1 | nt | nt | 1% | nt | nt | nt | nt | nt | nt | nt
COc1cc(/C=C2\SC(=O)N(Cc3ccc(Cl)cc3)C2=O)cc([N+](=O)[O-])c1O | -3% | 0% | nt | -81* | -6%[11.6 µM] | ? | nt | nt | nt | nt
Cc1cc(NC(=O)Cc2cccs2)no1 | -1% | ? | ? | nt | ? | 56µM* | ? | 8.6µM* | 24µM* | 0.96µM*
CCN(Cc1ccncc1)Cc1ccc2c(c1)CN(C(=O)c1ccccc1-n1cccn1)CCO2 | -1% | nt | nt | nt | nt | nt | nt | nt | nt | nt
O=C1NN(c2ccccc2)C(=O)/C1=C\c1coc2ccc(O)cc2c1=O | -4% | -14% | ? | -68* | ? | -8% | nt | -22% | -11% | ?
Cc1cc(C(=O)N/N=C2\CC(=O)c3ccccc32)c(C)n1-c1ccc(F)cc1 | 5% | 1% | ? | -64* | 8% | 2% | nt | nt | nt | nt
O=c1c2ccccc2sc2ccc(NCCCN3CCOCC3)cc12 | -5% | -9% | ? | 0 | -17% | 45µM* | nt | nt | nt | nt
CC(=O)Nc1ccc(S(=O)(=O)N2CCN(S(=O)(=O)c3ccc4c(c3)OCCO4)CC2)cc1 | nt | nt | 2% | nt | nt | nt | nt | nt | nt | nt
O=C(N/N=C/c1ccncc1)c1cccc(S(=O)(=O)Nc2ccc(Cl)cc2)c1 | -5% | ? | ? | -5 | 22µM* | ? | 67* | 14µM* | 31% | 12µM*
CSc1nc(=S)cc(C)[nH]1 | -4% | i | ? | ? | 40µM* | -13% | nt | nt | nt | nt
